Out of some 16,000 compounds screened, about 2,600 (16%) were called active. Inconclusive results (about 20%) are left out. Not all results are given here. A number with no mark means an inactive call. Calls follow the shape of the dose curve; as a rule, active = well fitted curve in the direction sought with a large enough effect; inconclusive = small, poorly fitted or top-dose-only effect, or effect the other way; inactive = no such curve, though single readings can be large or run the other way.
target: Cytochrome P450 2D6 (Homo sapiens) (UniProt P10635); test: Cytochrome panel assay with activity outcomes; conditions: recombinant CYP, pro-luciferin dealkylation, luminescence, p450-cyp2d6; series mostly up to 57.1 µM
Sequence (P10635 whole entry, looked up): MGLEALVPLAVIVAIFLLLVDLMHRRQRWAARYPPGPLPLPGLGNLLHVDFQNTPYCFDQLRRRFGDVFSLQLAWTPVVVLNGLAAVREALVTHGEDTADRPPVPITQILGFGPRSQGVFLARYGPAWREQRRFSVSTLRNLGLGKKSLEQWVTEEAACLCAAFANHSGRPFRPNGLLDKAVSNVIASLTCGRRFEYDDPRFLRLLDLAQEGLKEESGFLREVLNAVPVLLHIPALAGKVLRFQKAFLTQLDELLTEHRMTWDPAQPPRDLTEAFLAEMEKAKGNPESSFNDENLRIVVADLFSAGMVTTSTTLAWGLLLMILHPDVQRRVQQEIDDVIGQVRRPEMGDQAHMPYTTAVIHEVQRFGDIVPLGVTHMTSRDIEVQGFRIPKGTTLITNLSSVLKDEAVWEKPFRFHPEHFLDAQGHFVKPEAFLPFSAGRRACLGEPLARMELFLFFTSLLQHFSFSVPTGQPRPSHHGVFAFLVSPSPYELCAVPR
% is scaled to controls: 0 for no effect and ±100 for the full control effect.

Row | Compound | AC50 | activity, negative = inhibition
1 | CN(C)S(=O)(=O)Oc1cccc(C(=O)Nc2ccccc2Cl)c1 | inactive | 
2 | COC(=O)CN(c1ccccn1)S(=O)(=O)c1ccccc1 | inactive | 
3 | CC1(C)CC(NC(=O)c2ccc3c(c2)OCO3)CC(C)(C)N1 | inactive | 
4 | CN(Cc1cc(Cl)cc(Cl)c1O)Cc1c(O)ccc2ccccc12 | 1260 nM (active) | 
5 | O=C(O)Cc1cc(I)c(Oc2ccc(O)c(I)c2)c(I)c1 |  | 0.86% [at 25.6 µM]
6 | CCOC(=O)c1cc2c(=O)n3ccccc3nc2n(CCOC)c1=NC(=O)C(C)(C)C | inactive | 
7 | O=C(NCCc1ccccc1)C(=O)NN=C1CCCC1 | inactive | 
8 | CN[C@@H](c1ccncc1)[C@@H](NC)c1ccncc1 |  | -10.1% [at 11.4 µM]
9 | Cc1nc2cnc(Oc3cccc(Cl)c3)nc2n(CCc2ccccc2)c1=O | inactive | 
10 | CCCOc1ccc(-c2nc(N)n[nH]2)cc1 | inactive | 
11 | O=S(=O)(c1ccccc1)N1CCC[C@@]2(CCN(c3cccc(-c4ccccc4)c3)C2)C1 | inactive | 
12 | Cn1cnc2c(NCc3ccccc3)nc(NCCO)nc21 | 1260 nM (active) | 
13 | C=C1c2cccc(O)c2C(O)=C2C(=O)[C@@]3(O)C(O)=C(C(N)=O)C(=O)[C@@H](N(C)C)[C@@H]3[C@@H](O)[C@H]12 | inactive | 
14 | CC(C)(O)c1cn(-c2nonc2N)nn1 | inactive | 
15 | CCNc1ncc2nc(-c3ccc(OC)cc3)c(=O)n(Cc3cccs3)c2n1 | inactive | 
16 | Cc1cccc(-n2cnc(C(=O)NC3CCCCCC3)c2)n1 | inactive | 
17 | O=C(CC1C(=O)N(c2ccc(Cl)cc2)C(=S)N1CCc1ccncc1)Nc1ccc(F)cc1 (centres undefined) | 2240 nM (active) | 
18 | COc1ccccc1/C=C/C=N/N1CCN(Cc2cccc3ccccc23)CC1 | 7940 nM (active) | 
19 | Cc1cccc(CNc2cc(-c3ccc(N(C)C)cc3)ncn2)c1 | inactive | 
20 | C=CCNc1sc(C(=O)c2ccc(C)cc2)c(N)c1C#N | inactive | 
21 | Cn1cc[nH]c1=S | inactive | 
22 | Cc1ccc2nc(N/N=C/c3ccccc3C#N)nc(-c3ccccc3)c2c1 | 1260 nM (active) | 
23 | CCCCN1C(=O)C(NC(=O)c2cccnc2)(C(F)(F)F)C2=C1CC(C)(C)CC2=O (centres undefined) | inactive | 
24 | COc1cc2c(cc1NC(=O)c1cc(-c3cccnc3)nc3ccc(C)cc13)oc1ccccc12 | inactive | 
25 | O=C(c1cccc(F)c1)N1CCC2(CC1)CCN(c1cccc(-c3ccccc3)c1)CC2 | inactive | 
26 | CCOc1ccc2ccccc2c1C(=O)N[C@@H]1C(=O)N2[C@@H]1SC(C)(C)[C@@H]2C(=O)O |  | 3.09% [at 25.6 µM]
27 | O=c1[nH]c2ccccc2n1CCCN1CCN(C(c2ccccc2)c2ccccc2)CC1 | 794 nM (active) | 
28 | O=C(c1ccco1)N1CCC[C@@]2(CCN(C(c3ccccc3)c3ccccc3)C2)C1 | 3160 nM (active) | 
29 | CN(Cc1ccccc1)Cn1ccnc1 | 794 nM (active) | 

— PubChem BioAssay AID1851 (National Center for Advancing Translational Sciences (NCATS), 2009)
